Most compounds without a hit are left out; they make up all but 1.8% or so of the library.
PrPC surface inh: cell surface PrPC inhibition, primary TR-FRET screen. 370,000 tested, 0.43% active. AID 720596. inhibition, % at 13.8 µM. P04156. TR-FRET read-out; in the data active = inhibition above about 24%; also: 0% = median of the test wells and 100% = reference compound wells
MazF activator: MazEF (E. coli) toxin RNase activation | P0AE70 | FAM/BHQ RNA-DNA oligo cleavage fluorescence, 5 h | activation, % at 20 µM | 350,000 tested, 0.32% active; in the data active = activation above about 50%
Target sequence (P0AE70 whole entry, looked up): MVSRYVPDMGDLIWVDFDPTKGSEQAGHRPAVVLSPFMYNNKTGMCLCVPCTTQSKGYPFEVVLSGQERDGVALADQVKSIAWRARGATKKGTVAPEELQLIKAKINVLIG
PfHsp40 yeast: rescue of PfHsp40-mediated yeast toxicity; AID 504582; S. cerevisiae expressing PfHsp40, growth rescue, ATP luminescence; 340,000 tested, 0.68% active; growth rescue, % at 12.5 µM; in the data active = growth rescue above about 28%, passing the limit was not always enough;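 also: yeast W303a lacking pdr1 and pdr3 grown in galactose medium; growth measured after three days at 30 °C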
PrP UTR inh: suppresses PrP 5' UTR mRNA reporter expression. 340,000 tested, 0.35% active. cell-based PrP 5' UTR mRNA reporter, plate reader. inhibition, % (test concentration not listed); in the data active = inhibition above about 52%; also: 0 = median of the neutral control wells
SSB-PriA inh: blocks PriA binding to SSB C-terminal tail | AlphaScreen SSBct-PriA binding, biotinylated peptide | AID 1272365 | 430,000 tested, 0.6% active | inhibition, % at 33 µM; in the data active = inhibition mostly above about 37%, no sharp cut-off; inactive = mostly below about 20%;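 also: plate controls were negative control peptide for no effect and reference peptide for full effect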
The depositor's hits bear a star; ? = inconclusive; . = no result shown; + = active, no number.

SMILES	PrPC surface inh	MazF activator	PfHsp40 yeast	PrP UTR inh	SSB-PriA inh
O=C(CCS(=O)(=O)c1ccccc1)Nc1cc(Cl)ccc1F	2.6	.	.	.	.
COc1ccc(C(=O)Nc2nnc(S(=O)(=O)N3CCC(C)CC3)s2)cc1OC	3.0	-11.5	1.1	-24.5	-10.8
CCn1nccc1C(=O)Nc1ccc(N=Nc2ccccc2)cc1	.	.	.	.	46.0*
CCC(CO)Oc1cc(NCc2ccccc2O)c2ncn(C(C)C)c2c1 (centres undefined)	-2.1	1.0	-2.0	-34.0	15.8
CC(=O)N=c1scc(-c2ccccc2)n1-c1cccc(O)c1	2.1	8.2	1.5	-6.2	-6.0
N#Cc1ccc(N2C(=O)[C@@H]3C(C(=O)c4ccc5ccccc5n4)=NN[C@@H]3C2=O)cc1	-2.6	120.3*	-1.0	-26.8	-10.0
O=C(NCc1cccnc1)N(c1ccccc1)c1ccccc1	.	.	.	.	37.0*
O=C(COc1ccc2ccccc2c1)Nc1cccc(C(=O)Nc2ccccc2C(=O)O)c1	5.7	0.4	37.1*	-22.7	7.6
O=C(NN=Cc1ccc(O)cc1O)C1CC1	.	.	.	.	-6.8
COc1cccc(CN2CCC2(C)C(=O)Nc2ccc3c(c2)OCO3)c1F (centres undefined)	2.8	.	.	.	.
Cc1ccc(-c2nc3ccccc3c(=O)n2O)cc1	-1.7	-3.1	131.9*	-19.8	-6.2
CCOc1ccc(NC(=S)Nc2ccc3nccnc3c2)cc1	.	.	.	.	32.6
CCc1c(C)nc(SCC(=O)Nc2nccs2)[nH]c1=O	.	.	.	.	1.0
O=C(NCc1ccc(C(=O)c2ccco2)s1)c1cc(Br)cs1	.	.	.	.	-10.0
C=CCNc1sc(C(=O)c2ccccc2)c(N)c1-c1nc2ccccc2s1	.	10.3	-0.4	-25.6	54.1*
COc1ccc(OCC(=O)NCCc2ccc3c(c2)CCCN3C)cc1	.	.	.	.	71.2
COc1cccc(N2CCN(c3ncnc4c3[nH]c3ccc(F)cc34)CC2C)c1 (centres undefined)	85.4*	11.7	11.3	-20.1	42.1*
Cc1ccc(S(=O)(=O)c2cnc3cc(C)nn3c2N)cc1	0.9	2.3	31.7*	-1.7	2.1
CSc1ccc(S(=O)(=O)NCCCn2ccnc2)cc1	6.9	9.5	-1.0	-8.7	2.3
Cc1cccc(N=Cc2cc3c(cc2[N+](=O)[O-])OCO3)c1	-12.0	1.6	1.1	-25.2	45.0*
CCCN1CCCc2cc(CCNS(=O)(=O)c3cc(Cl)ccc3OC)ccc21	.	.	.	.	56.0*
CN1CCc2cc(C(CNC(=O)C(=O)Nc3ccc(F)c(Cl)c3)N3CCCC3)ccc21 (centres undefined)	.	.	.	.	15.0
CC(C)C(NC(=O)c1ccccc1Cl)C(=O)OCc1nc2scc(-c3ccccc3Cl)c2c(=O)[nH]1 (centres undefined)	-1.1	-2.6	0.0	-0.6	-4.4
O=C(Cn1[nH]c(=O)c2ccccc2c1=O)Nc1cccc(S(=O)(=O)N2CCCCCC2)c1	6.3	-1.6	2.0	-32.0	7.4
CC(=O)c1ccc(OCCCC(=O)Nc2ccc(C)c(S(=O)(=O)N(C)C)c2)cc1	4.3	-11.6	-0.4	-4.3	-10.2
SMILES	PrPC surface inh	MazF activator	PfHsp40 yeast	PrP UTR inh	SSB-PriA inh
Oc1c(I)cc(I)c2cccnc12	-4.0	-4.6	?	-12.9	58.4*
CCOC(=O)[C@]12CCCC=C1N(CCC1=CCCCC1)C(=O)[C@H](CC(=O)NCC1CCCCC1)C2	-1.4	.	.	.	.
COc1nc(/C=C/N(C)C)c([N+](=O)[O-])c(OC)n1	0.9	16.8	0.1	-14.7	11.3
COc1ccc(NC(=S)NCCC(c2ccccc2)c2ccccc2)c(OC)c1	9.0	-2.4	38.9*	-0.3	23.2
Clc1ccc(OCc2nc(-c3ccccn3)no2)c(Br)c1	17.6	5.9	-0.4	-1.4	-10.7
CC(CCOC1=NS(=O)(=O)c2ccccc21)NC(=O)C(=O)Nc1ccccc1 (centres undefined)	-2.6	8.2	2.1	-29.0	9.3
c1ccc(-c2n[nH]c(-c3ccccc3)c2-c2nc3ccccc3[nH]2)cc1	23.1	9.9	30.0*	-25.7	9.5
CCCc1noc2c1C(=NO)CC(c1ccccc1)C2 (centres undefined)	.	.	.	.	-14.3
CCN(CC)CCN(C(=O)c1ccc2c(c1)CCCC2)c1nc2ccc(C)cc2s1	-4.7	1.1	0.0	3.1	14.0
CCc1ccc(NS(=O)(=O)c2cc3[nH]c(=O)c(=O)[nH]c3cc2C)cc1	-1.2	7.2	-0.3	-0.7	-5.6
Cc1cc(O)c2c(c1O)C(=O)[C@]13C(=C2O)C(=O)[C@@H]2[C@@H](O)[C@H]1[C@@H]1[C@H](O)[C@H]3C(=O)C3=C(O)c4c(O)cc(C)c(O)c4C(=O)[C@]312	.	-21.1	71.0*	21.6	1.2
COc1ccc(/C=C/C(=O)NCCCN2CCCCCC2)cc1	-7.7	21.4	-1.1	-7.1	21.4
O=c1[nH]c(N/N=C/c2ccc(O)cc2)nc2ccccc12	-0.6	51.0*	1.1	-82.9	.
O=[N+]([O-])c1ccc(N2CCN(Cc3ccccc3)CC2)c2ncccc12	.	.	.	.	34.0
Cc1ccc(S(=O)(=O)Nc2ccc3ccccc3c2[N+](=O)[O-])cc1	2.5	-1.1	408.5*	-21.9	9.5
CN1/C(=C/C=C(C#N)C#N)C(C)(C)c2ccccc21	4.5	+	0.1	-4.1	4.9
COC(=O)CCCC1=CC2=C(c3ccccc3)C(=O)C(C)(OC(=O)C3CCCC3)C(=O)C2=CN1CCc1ccccn1 (centres undefined)	-21.6	-8.9	-0.9	-8.6	3.4
CC(C)(C)c1nnc(N/N=C/c2ccccc2O)n(N)c1=O	-0.6	0.4	71.0*	30.4	.
Oc1ccc(C=NC2CCCCC2)c(O)c1	-6.3	19.8	35.3*	-32.2	-17.4
CC(=O)NS(=O)(=O)c1ccc(NC(=O)/C=C/c2ccc(C)o2)cc1	6.2	10.0	-0.4	-6.1	-6.5
CCOc1ccc(CNC(=O)Cn2nc(C)c3c(C)n(-c4ccc(C)cc4)nc3c2=O)cc1	8.0	-52.9	0.9	-12.4	-8.9
O=C(NCC12CC3CC(CC(C3)C1)C2)c1nc2ncccn2n1	14.2	95.6*	-0.6	-19.0	-6.3
O=c1cc(C=NNc2ccccc2)[nH]c(=O)[nH]1	-2.2	3.4	-0.2	-32.1	-15.8
Cc1ccc(C(=O)NNC2=Nc3cccc4cccc2c34)cc1	4.5	85.8*	-0.9	-20.3	3.3
C=CCn1c(-c2cc(-c3ccc(C)cc3)nc3ccccc23)n[nH]c1=S	2.6	-4.1	413.8*	-39.1	20.2
SMILES	PrPC surface inh	MazF activator	PfHsp40 yeast	PrP UTR inh	SSB-PriA inh
CC1(C)C2CCC1(CS(=O)(=O)NCC1CCN(C(=O)c3cccnc3)CC1)C(=O)C2 (centres undefined)	.	.	.	.	-11.0
CSCCC(=O)Nc1nc(-c2ccccn2)cs1	4.3	7.8	-1.2	-23.0	-9.2
Cc1c([N+](=O)[O-])cc(S(=O)(=O)NCCOc2cccc(C(F)(F)F)c2)cc1[N+](=O)[O-]	.	.	.	.	39.0*
Cc1c(C)c2c(OCC(=O)N3CCC(C(=O)O)CC3)cc3c(c2oc1=O)CCC(C)(C)O3	.	-4.9	0.2	-25.5	-0.9
NC(=S)N/N=C1\CCOc2ccc(Cl)cc21	3.2	-3.2	0.7	-30.5	.
CC(NCCN(C)C)C1CCC2C3CCc4cc(O)ccc4C3CCC12C (centres undefined)	-13.3	18.3	62.7*	-19.8	7.6
CN1C(=O)/C(=C/c2ccc(C(F)(F)F)cc2)Sc2ccc(C(=O)N3CCN(c4ccccn4)CC3)cc21	-4.0	-22.4	-0.2	-11.0	8.7
O=C(O/N=C(\c1ccccc1)c1ccncc1)c1ccccc1Cl	-6.3	-5.2	116.1*	-32.8	.
O=C(Nc1ccc(Cl)cn1)c1cccc(S(=O)(=O)N2CCCCC2)c1	1.2	12.6	70.4*	-12.2	-4.3
Cc1ccc(S(=O)(=O)NC(=O)NCc2ccc3c(c2)OCO3)cc1	-1.2	2.3	54.6*	-1.5	-2.9

Assay outcomes (PubChem)
